Among all 200,000 compounds or so, about 10 (0.005%) were called active. Where a call stands in place of a potency, no number is given. Not shown: some 8% with an inconclusive outcome. The call rests on the fitted dose curve; in most records, active means well fitted inhibition curve with a large enough effect; inconclusive means small, poorly fitted or top-dose-only effect, or effect the other way, or another doubt; inactive means no such curve, though single readings can be large or run the other way. The full list was thinned out, with actives kept by preference.
The compounds below were run against Lysosomal alpha-glucosidase (Homo sapiens) (UniProt P10253) (assay: qHTS Assay for Inhibitors of Human alpha-Glucosidase as a Potential Chaperone Treatment of Pompe Disease). Conditions: purified human GAA, 4-MU-alpha-glucoside fluorescence; series mostly up to 76.9 µM.
Description: NIH Chemical Genomics Center [NCGC] NIH Molecular Libraries Probe Production centers Network [MLPCN] MLPCN Grant: 1R03MH084841-01 Assay Submitter (PI): Wei Zheng NCGC Assay Overview: Alpha-glucosidase is responsible for hydrolysis of terminal, non-reducing 1,4-linked alpha-D-glucose residues with release of alpha-D-glucose. It is a lysosomal hydrolase that is required for the degradation of a small percentage (1-3%) of cellular glycogen in human. Deficiency of this enzyme results in glycogen-storage disease type II (GSDII), also referred to as Pompe disease, an autosomal recessive disorder. Structurally normal glycogen is accumulated in lysosomes and cytoplasm in affected patients, primarily in muscle tissues. Excessive glycogen storage within lysosomes may interrupt normal functioning of other organelles and leads to cellular injury. In turn, this leads to enlargement and dysfunction of the entire organ involved (eg, cardiomyopathy and muscle weakness). It has reported that the improper folding and trafficking of alpha-glucosidase resulting from the genetic mutations may account for a significant number of Pompe patients. […] We optimized this alpha-glucosidase assay in 1536-well plate format for identifying the novel small molecule inhibitors with the structures other than the sugar analogs in order to develop the new pharmacological chaperones.
NCGC Assay Protocol Summary: This is a fluorogenic enzyme assay with 4-methylumbelliferyl-alpha-D-[…] as the substrate and human alpha-glucosidase as the enzyme preparation. Upon the hydrolysis of this fluorogenic substrate, the resulting product, 1. 4-methyllumbelliferone, can be excited at 365 nm and emits at 440 nm which can be detected by a standard fluorescence plate reader. Data were normalized to the controls for basal activity (without enzyme) and 100% activity (with enzyme). In the AC50 values were determined from concentration-response data modeled with the standard Hill equation. Assay buffer: 50 mM citric acid (titrated with potassium phosphate to pH 5.0), 0.005% Tween-20, pH 5.0. (pH 5.0 is an optimal condition for this enzyme assay) 1536-well assay protocol for the human alpha-glucosidase: (1) Add 2 ul/well of enzyme (4 nM final) (2) Add 23 nL compounds in DMSO solution. The final titration was 0.7 nM to 77 uM. (3) Add 1 ul of substrate (400 uM final) (4) Incubate at room temperature for 20 min. (5) Add 2 ul stop solution (1M NaOH and 1M Glycine mixture, pH 10) (6) Detect the assay plate in a ViewLux plate reader (PerkinElmer) with Ex=365 nm and Em=440nm. Keywords: Alpha-glucosidase, Pompe Disease, pharmacological chaperone, chaperone therapy, high throughput screening, alpha-glucosidase inhibitor, MLSMR, MLSCN, NIH Roadmap, qHTS and NCGC
Potency means the concentration at half of the fitted maximal effect.

SMILES	Potency
CCN1CC2C3CCC(C)(O3)C2C1 (stereo not given)	inactive
Cc1cc(/C=C2/C(=O)NC(=O)N(Cc3ccco3)C2=O)c(C)n1-c1ccc(C(=O)O)cc1	31.6 µM (active)
CCOP(=O)(OCC)C(NC(=O)c1ccc(OC)cc1)C(Cl)(Cl)Cl (stereo not given)	inactive
Cc1ccc(-n2c(C)cc(/C=C3\C(=O)NC(=O)N(C)C3=O)c2C)cc1C	inactive
Cc1c(C(=O)O)cccc1-n1c(C)cc(/C=C2\C(=O)NC(=O)N(c3ccc4c(c3)OCO4)C2=O)c1C	inactive
